Experimental data from the supplement of paper PMC12645437, “Orthogonal IMiD-Degron Pairs Induce Selective Protein Degradation in Cells” (ACS Chemical Biology, 2025).
Over roughly 8,300 sequences, “log2 fold change of degron read counts, EGFP-low vs EGFP+ sorted cells (limma voom), compound-induced degradation” has its median near -1.1; the highest 2% begin near 3.2. The full list was thinned out, with the highest values kept by preference.

T1: CRBN, Q96SW2
T1 chain: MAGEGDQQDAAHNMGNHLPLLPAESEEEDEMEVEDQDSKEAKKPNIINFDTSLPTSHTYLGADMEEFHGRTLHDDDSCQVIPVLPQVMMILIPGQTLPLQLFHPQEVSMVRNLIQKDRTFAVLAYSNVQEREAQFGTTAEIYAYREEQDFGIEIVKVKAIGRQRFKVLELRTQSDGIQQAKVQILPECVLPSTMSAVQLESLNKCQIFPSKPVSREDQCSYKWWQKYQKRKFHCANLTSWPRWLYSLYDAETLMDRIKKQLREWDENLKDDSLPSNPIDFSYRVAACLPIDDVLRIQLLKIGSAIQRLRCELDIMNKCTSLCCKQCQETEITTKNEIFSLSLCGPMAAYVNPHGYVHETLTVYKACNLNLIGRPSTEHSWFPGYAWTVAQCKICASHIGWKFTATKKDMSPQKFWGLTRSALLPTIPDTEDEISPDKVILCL


Target: T1, CRBN, Q96SW2
Assay: log2 fold change of degron read counts, EGFP-low vs EGFP+ sorted cells (limma voom), compound-induced degradation; higher = more compound-induced degradation of the degron-EGFP fusion; degrons are variants of IKZF1/3 zinc finger 2; compound dose not given here
Settings: Jurkat, 18 h
[1] = compound: compound 19 (5-tert-butyl-thalidomide)
[2] = compound: compound 22 (5-morpholino-thalidomide)
[3] = compound: compound 33 (diphenyl IMiD analogue)
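Further: pooled lentiviral library of zinc finger degron-EGFP fusions in mCherry-positive Jurkat cells, FACS-sorted after compound exposure, with degron abundance counted by next-generation sequencing.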

Sequence | log2 fold change of degron read counts [1] | log2 fold change of degron read counts [2] | log2 fold change of degron read counts [3] | log2 fold change of degron read counts (compound: thalidomide)
FLCPQCGATFTQKGNLLRHIKL [46F_47L_49P_50Q_52G_53A_54T_55F_67L_, Q9UKT9] | -3.01 | -2.75 | -0.206 | -0.949
FLCEICGHMFTQKGNLLRHIKL [46F_47L_49E_50I_52G_53H_54M_55F_67L_, Q9UKT9] | -2.82 | -2.78 | -2.56 | -2.3
FGCPICGRGFTQKGNLLRHIKL [46F_47G_49P_50I_52G_53R_54G_55F_67L_, Q9UKT9] | 2.07 | -0.191 | 0.245 | -0.872
FTCPQCGATFTQKGNLLRHIKL [46F_47T_49P_50Q_52G_53A_54T_55F_67L_, Q9UKT9] | -2 | -0.214 | 1.22 | 0.676
FTCNQCGAIFTQKGNLLRHIKL [46F_47T_49N_50Q_52G_53A_54I_55F_67L_, Q9UKT9] | -2.47 | -2.59 | -1.37 | -1.93
FVCPQCGAEFTQKGNLLRHIKL [46F_47V_49P_50Q_52G_53A_54E_55F_67L_, Q9UKT9] | -2.41 | -1.67 | -0.946 | -0.352
FECEICGRDFTQKGNLLRHIKL [46F_47E_49E_50I_52G_53R_54D_55F_67L_, Q9UKT9] | -3.1 | -3.32 | -2.34 | -2.82
LGCEICGFNCTQKGNLLRHIKL [46L_47G_49E_50I_52G_53F_54N_55C_67L_, Q9UKT9] | -0.546 | -1.21 | -1.47 | -1.13
FVCEICGRKFTQKGNLLRHIKL [46F_47V_49E_50I_52G_53R_54K_55F_67L_, Q9UKT9] | -1.83 | -1.33 | -1.16 | 1.3
LLCEICGFICTQKGNLLRHIKL [46L_47L_49E_50I_52G_53F_54I_55C_67L_, Q9UKT9] | -0.407 | -0.959 | 0.146 | 1.04
FHCPICGRQFTQKGNLLRHIKL [46F_47H_49P_50I_52G_53R_54Q_55F_67L_, Q9UKT9] | 0.0895 | 0.838 | 1.45 | 0.286
LKCPICGFRCTQKGNLLRHIKL [46L_47K_49P_50I_52G_53F_54R_55C_67L_, Q9UKT9] | -1.28 | -2.03 | -2.25 | -0.57
LFCPICGFRCTQKGNLLRHIKL [46L_47F_49P_50I_52G_53F_54R_55C_67L_, Q9UKT9] | 3.24 | 3.2 | 1.81 | 1.69
LQCPICGFECTQKGNLLRHIKL [46L_47Q_49P_50I_52G_53F_54E_55C_67L_, Q9UKT9] | 1.35 | 1.29 | 2.04 | 3.44
LACPICGFRCTQKGNLLRHIKL [46L_47A_49P_50I_52G_53F_54R_55C_67L_, Q9UKT9] | 3.37 | 2.7 | 1.18 | 2.12
LHCPICGFRCTQKGNLLRHIKL [46L_47H_49P_50I_52G_53F_54R_55C_67L_, Q9UKT9] | 2.28 | 2.4 | 1.58 | 1.74
LCCPICGFPCTQKGNLLRHIKL [46L_47C_49P_50I_52G_53F_54P_55C_67L_, Q9UKT9] | 0.812 | 1.08 | 1.35 | 1.76
LVCPICGFECTQKGNLLRHIKL [46L_47V_49P_50I_52G_53F_54E_55C_67L_, Q9UKT9] | 0.125 | 2.29 | 1.28 | 2.99
LRCPICGFPCTQKGNLLRHIKL [46L_47R_49P_50I_52G_53F_54P_55C_67L_, Q9UKT9] | 2.94 | 3.54 | 3.02 | 3.44
LICPICGFPCTQKGNLLRHIKL [46L_47I_49P_50I_52G_53F_54P_55C_67L_, Q9UKT9] | 0.112 | 1.65 | 0.899 | 1.78
LMCPICGFECTQKGNLLRHIKL [46L_47M_49P_50I_52G_53F_54E_55C_67L_, Q9UKT9] | -0.925 | 0.39 | 2.43 | 1.39
LNCPICGFRCTQKGNLLRHIKL [46L_47N_49P_50I_52G_53F_54R_55C_67L_, Q9UKT9] | 1.52 | 0.801 | 0.131 | 1.04
LSCPICGFRCTQKGNLLRHIKL [46L_47S_49P_50I_52G_53F_54R_55C_67L_, Q9UKT9] | 2.79 | 2.57 | 1.22 | 2.27
FCCPVCGAMFTQKGNLLRHIKL [46F_47C_49P_50V_52G_53A_54M_55F_67L_, Q9UKT9] | 1.36 | 0.957 | 2.19 | 1.18
FGCNVCGACFTQKGNLLRHIKL [46F_47G_49N_50V_52G_53A_54C_55F_67L_, Q9UKT9] | 0.221 | 0.434 | 1.03 | -0.871
FRCEICGHAFTQKGNLLRHIKL [46F_47R_49E_50I_52G_53H_54A_55F_67L_, Q9UKT9] | -3.15 | -2.82 | -1.17 | -1.87
FACNVCGAEFTQKGNLLRHIKL [46F_47A_49N_50V_52G_53A_54E_55F_67L_, Q9UKT9] | -1.27 | -1.39 | -1.75 | -2.2
FMCSVCGHCFTQKGNLLRHIKL [46F_47M_49S_50V_52G_53H_54C_55F_67L_, Q9UKT9] | -2.46 | -3.02 | -2.83 | -2.57
